Data reported in PubChem BioAssay AID463173 (ICCB-Longwood Screening Facility, Harvard Medical School, 2010).
The campaign covered roughly 52,000 compounds. About 1,700 (3.3%) were called active. The list comes from a sample in which actives are over-represented; it also holds similar structures and randomly drawn compounds. Unmarked numbers belong to inactive results. Rule as the data show it: active = survival mostly below about 52% (no sharp cut-off); inactive = mostly above about 56%.

What follows are molecules tested on Wild type (assay: growth inhibition of S. aureus wild type versus tarO mutant, primary screen, teichoic acid synthesis inhibitors, RN4220, OD600 (AID 463173)). Settings: S. aureus RN4220 wild type/DeltatarO growth, OD600, 18 h, hits give low values, screened at 18.75 µg/mL (by protocol).

SMILES | survival
CCOC(=O)c1c(Nc2ccc(O)cc2)nnc(-c2ccccc2)c1-c1ccccc1 | 96%
O=C1N(Cc2ccccc2)c2ccccc2C1(O)c1c[nH]c2ccccc12 (stereo not drawn) | 67%
COc1ccc(C)cc1NC(=O)C(NS(=O)(=O)c1cccc2nsnc12)c1ccccc1 (stereo not drawn) | 64%
N#C/C(=C\c1ccc(-c2ccc(F)cc2F)o1)c1nc2ccccc2[nH]1 | 38%
COc1cccc(C(=O)Nc2cccc(OCc3cc(=O)n4cccc(C)c4n3)c2)c1 | 134%
COc1cc(OC)c(NS(=O)(=O)c2c(C(=O)N3CCC(C)CC3)c(C)n(C)c2C)cc1Cl | -1% (active)
Cn1cnc(S(=O)(=O)N2CCC(C(=O)NCc3ccccc3Cl)CC2)c1 | 128%
CCOc1ccccc1CNC(=O)c1ccc2c(c1)N(Cc1ccc(C)cc1)CCS2 | 79%
CCOc1cccc(C(=O)Nc2cc(C)c(O)c(-c3nc4ncccc4o3)c2)c1 | 84%
CNS(=O)(=O)c1ccccc1C(=O)N/N=C/c1ccc(OC)c(OC)c1 | 102%
CCC(C)NC(=O)CSc1nc2ccc(C(C)C)cc2cc1C#N (stereo not drawn) | 103%
COc1ccc(-n2ccnc(NCc3ccc(C)cc3)c2=O)cc1OC | 87%
COc1ccc(Cn2nnnc2CN2CCC(NC(=O)c3cccc(OC)c3)CC2)cc1 | 115%
COc1ccc(CC(C)NS(=O)(=O)c2ccc3c(c2)CCN3S(C)(=O)=O)cc1OC (stereo not drawn) | 134%
CCCOc1ccc(Nc2cc(C)nc(C)n2)cc1 | 82%
CCOc1ccc(N(CC)S(=O)(=O)N2CCCC(C(=O)Nc3cc(Cl)ccc3C)C2)cc1 (stereo not drawn) | 79%
Cn1cnnc1SC1CCCCC1NS(=O)(=O)c1ccc(Cl)cc1 (stereo not drawn) | 103%
CCOC(=O)C1CCCN(C(=O)c2nn(-c3ccc(OC)cc3)c(=O)c3c2c2ccccc2n3C)C1 (stereo not drawn) | 125%
CC1CCN(S(=O)(=O)c2ccc(S(=O)(=O)N3CCCN(Cc4ccccc4)C3)cc2)CC1 | 107%
COC(=O)C(CCSC)NC(=O)Cn1ncc2c([nH]c3ccccc32)c1=O (stereo not drawn) | 47%
CN(C)c1ccc(C(CNS(=O)(=O)c2ccc(F)cc2)N2CCc3ccccc32)cc1 (stereo not drawn) | 0% (active)
CC(=O)c1cc(-c2ccc(F)cc2)n(CC(=O)Nc2cc(C)cc(C)c2)c1C | 66%

SMILES | survival
Cc1ccccc1CN1c2ccccc2-c2nc(SCC(=O)NCc3ccccc3)ncc2S1(=O)=O | -3% (active)
Cc1ccc(C2=NN(CC(=O)NCCCN(CC(C)C)CC(C)C)C(=O)CC2)cc1 | 84%
Cc1ccc(S(=O)(=O)c2c(O)cc(C)c(NS(=O)(=O)c3ccc(Cl)cc3)c2C)cc1 | 105%
CN(Cc1ccccc1)S(=O)(=O)c1ccc(F)c(C(=O)Nc2ccccc2C(F)(F)F)c1 | -6% (active)
Cc1ccc(OCCCCn2c(CCNC(=O)C(C)(C)C)nc3ccccc32)cc1 | 76%
CCCc1ccc(OCC(=O)Nc2sc3c(c2C(=O)OC)CCCCC3)cc1 | 43%
CCOC(=O)C1CCCN(C(=O)c2[nH]c3ccccc3c2Sc2ccc(Cl)cc2)C1 (stereo not drawn) | 75%
COCCn1c(C)cc(O)c(C(c2ccc(Cl)cc2)N2CCN(c3ccccc3)CC2)c1=O (stereo not drawn) | 65%
CCOc1ccc(C(=O)NCc2ccc3c(c2)CCN3C(=O)c2ccc(Cl)cc2)cc1 | 81%
COc1cccc(NC(=O)CCc2nnc3n(CC(C)C)c(=O)c4ccccc4n23)c1 | 92%
CCOc1ccc(C(=O)Nc2nnc(SCc3cc(=O)n4ccccc4n3)s2)cc1 | 69%
CCCN(C(=O)c1cc2c(s1)-c1ccccc1OC2)c1ccccc1F | -2% (active)
Cc1ccc(Cn2c(C)c3cnn(CC(=O)N4CCN(c5cc(C)ccc5C)CC4)c(=O)c3c2C)cc1 | 65%
COc1ccc(Cn2c(SCC(=O)N3CCN(c4ccc(F)cc4)CC3)nc3ccccc32)cc1 | 45%
O=C(NCCc1nc2ccccc2n1CCCOc1ccc(Cl)cc1)C1CCCCC1 | 10% (active)
CCOc1ccc(CCNC(=O)c2cc3cc4cc(OC)ccc4nc3s2)cc1OCC | 117%
Nc1nc2n(n1)C(c1cccs1)CC(c1ccc(Cl)cc1Cl)N2 (stereo not drawn) | 106%
Cc1cccc(-c2nc3ccccc3n2Cc2ccccc2)c1 | 1% (active)
Cc1ccc(S(=O)(=O)c2nc(-c3ccco3)oc2SC(C)C)cc1 | 49%
CC(C)c1ccccc1NC(=O)CC(C)(C)C | 121%
Cn1cc(S(=O)(=O)c2cccc(Cl)c2)c(=O)c2cc(F)c(N3CCN(c4ccccc4)CC3)cc21 | 1% (active)
CC1CCc2c(sc3nnn(Cc4ccc(F)cc4)c(=O)c23)C1 (stereo not drawn) | 1% (active)

SMILES | survival
Cc1ccc(CCNC(=O)c2nn(C)c3c2CSc2ccccc2-3)cc1 | 90%
Cc1ccc(NC(=O)CCc2c(C)nn(-c3ccc(N4CCCCC4)nn3)c2C)cc1F | 146%
COc1nc(-c2ccccc2)ccc1-c1noc(-c2ccccc2Br)n1 | -2% (active)
CCCn1c2ccccc2c2cnn(CC(=O)NCCc3ccc(OCC)c(OCC)c3)c(=O)c21 | 76%
CC(C)(C)C(=O)NCCc1nc2ccccc2n1CCCCOc1ccccc1 | 79%
COc1ccc(OC)c2sc(N3CCN(C(=O)C4CC4)CC3)nc12 | -6% (active)
CCc1nn2c(=O)cc(COC(=O)c3cccc(NC(=O)CCc4ccccc4)c3)nc2s1 | 72%
CCn1ccc2cc(S(=O)(=O)N3CCC(C(=O)NCc4ccc(F)cc4)CC3)ccc21 | 80%
O=S(=O)(NCC(c1ccco1)S(=O)(=O)c1cccs1)c1ccc(F)c(C(F)(F)F)c1 (stereo not drawn) | 32%
CCCOc1ccc(C2C(=O)N(C3CCCCCC3)CC(=O)N2CCC2=CCCCC2)cc1OC (stereo not drawn) | 123%
CNC(=O)c1c[nH]c2ccc(S(=O)(=O)Nc3cccc(Cl)c3C)cc2c1=O | 82%
CC1=C(c2ccc(C(C)C)cc2)S(=O)(=O)N=C1N1CCC(C(=O)NCc2ccc(C)o2)CC1 | 63%
CCCc1nc2ccccc2c(NC(=O)CN(CC)CC)c1CC | 103%
Cc1cccc(-n2ncc(C(=O)Nc3ccc4c(c3)OCO4)c2C2CCN(C(=O)OC(C)(C)C)CC2)c1 | 89%
O=C(O)CCC(=O)NC(c1ccccc1)c1ccccc1 | 108%
CCCCN1C(=O)C(O)(CC(=O)c2ccc(C)cc2C)c2cc(Br)ccc21 (stereo not drawn) | 1% (active)
Cc1c(Cl)cccc1-n1ncc(C(=O)Nc2ccc(F)cc2F)c1C1CCN(C(=O)OC(C)(C)C)CC1 | 71%
COc1cccc(NC(=O)CC2C(=O)OCCN2Cc2ccccc2)c1 (stereo not drawn) | 161%
Cc1nc(SCc2cccc(Cl)c2)nc2c1CCCC2 | -8% (active)
Cc1cc(C)cc(NC(=O)c2cc(S(=O)(=O)NCCC3=CCCCC3)ccc2F)c1 | 80%
CCc1ccccc1NC(=O)c1cc(S(=O)(=O)N2CCC(C)CC2)cn1C | 22%
CCCCCn1c(-c2ccc(OC)c(OC)c2)nc2ccccc21 | 1% (active)

SMILES | survival
Cc1cc(-n2c(C)nc3ccccc3c2=O)ccc1NC(=O)c1ccc(C)c([N+](=O)[O-])c1 | 10% (active)
Cc1c(Cl)cccc1NC(=O)CCS(=O)(=O)c1ccc2c(c1)CC(=O)N2C | 85%
C=Cc1ccc(Cn2c(C(=O)OC)cc3sc(C)cc32)cc1 | 0% (active)
O=c1c2c3c(sc2nnn1Cc1ccc(Br)cc1)CCCC3 | 28%
S=c1nc(CNc2ccccc2)[nH][nH]1 | 95%
COC(=O)c1c(NC(=O)CCCOc2ccc(C(C)(C)C)cc2)sc2c1C(C(=O)OC)CC2 (stereo not drawn) | -2% (active)
O=C(Nc1cccc(C(=O)OCc2cc(=O)n3c4c(sc3n2)CCCC4)c1)c1cccc(Cl)c1 | 73%
Cc1cccc(C(=O)OCc2cc(=O)n3ccsc3n2)c1 | 71%
CCc1ccc(N2C(=O)C3C4CCCC4=C4CCCC4C3C2=O)cc1 (stereo not drawn) | 116%
CCc1cnc2c(c1SCCC(C)C)c(=O)n(C)c(=O)n2C | 79%
COc1ccc(-c2ccc(-c3noc(-c4cc(OC)cc(OC)c4)n3)c(OC)n2)cc1 | 49%
CC(C)Cn1c(-c2cccc(Br)c2)nc2ccccc21 | 27% (active)
COc1cccc(NC(=O)c2ccc(CN3CCN(c4ccccc4)CC3)cc2)c1 | 122%
COc1ccc(-c2oc3ncn4nc(-c5cccc(C)c5)nc4c3c2-c2ccc(OC)cc2)cc1 | 68%
Cc1ccc(-c2nc(S(=O)(=O)c3ccc(Cl)cc3)c(N3CCCCC3)o2)cc1 | 5% (active)
COc1ccc(CNC(=O)CSc2n[nH]c(-c3ccc(F)cc3)n2)cc1 | 120%
CCC(C)NC(=O)Cn1c(=O)n(-c2ccc(OC)c(OC)c2)c(=O)c2ccccc21 (stereo not drawn) | 87%
CCOC(=O)c1[nH]c2ccccc2c1N=CN(C)C | 104%
CC(=O)c1c(C)oc2ccc(NS(=O)(=O)c3ccc(C(C)C)cc3)cc12 | 86%
CCOc1ccc(-c2cc(-c3nc(-c4cc(OC)c(OC)c(OC)c4)no3)[nH]n2)cc1 | 123%
COc1cc2ccccc2cc1C(=O)Nc1cccc(-c2nc3cc(C)ccc3o2)c1C | 75%
Cc1nnc(N(Cc2ccco2)C(=O)c2cccc(C#N)c2)s1 | 108%
